Source: PubChem BioAssay AID1159580 (chemical genetic matrix, 2015)
Screen size: about 5,500 compounds; about 2,000 (36%) were called active. Another 18% or so got no clear call; they are omitted. Rule as the data show it: active = normalized growth mostly below about 0.91 (no sharp cut-off); inconclusive = no clear call, values can overlap the other calls; inactive = mostly above about 0.92. The list shows a part of the results.

Test: chemical genetic growth profiling, strain panel (AID 1159580);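 also: tested at 20 µM; growth read once vehicle control cultures reached saturation at 30 °C; 1 = growth at the plate median or of vehicle wells; lower values mean less growth of the strain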
Settings: growth OD

Measured: normalized growth

C1CCN2CC3CC(CN4CCCCC34)C2C1 (centres undefined)
inactive: S. cerevisiae deletion strains, locus YJR043C, strain POL32, hits give low values 1.02 | S. cerevisiae deletion strains, locus YJR075W, strain HOC1, hits give low values 1.01 | S. cerevisiae deletion strains, locus YKL009W, strain mrt4, hits give low values 1.02 | S. cerevisiae deletion strains, locus YKL068W, hits give low values 1.01 | S. cerevisiae deletion strains, locus YKL085W, strain MDH1 (second series), hits give low values 1 | S. cerevisiae deletion strains, locus YKL085W, strain MDH1, hits give low values 1 | S. cerevisiae deletion strains, locus YKL160W, strain elf1, hits give low values 0.991 | S. cerevisiae deletion strains, locus YKL190W, strain CNB1, hits give low values 1 | S. cerevisiae deletion strains, locus YKR001C, strain vps1, hits give low values 0.964 | S. cerevisiae deletion strains, locus YKR026C, strain gcn3, hits give low values 1.02 | S. cerevisiae deletion strains, locus YKR091W, strain srl3, hits give low values 1.01 | S. cerevisiae deletion strains, locus YLL001W, strain dnm1, hits give low values 1.04 | S. cerevisiae deletion strains, locus YLL026W, hits give low values 1.01 | S. cerevisiae deletion strains, locus YLL041C, strain sdh2, hits give low values 1.02 | S. cerevisiae deletion strains, locus YLR027C, strain aat2, hits give low values 1.01 | S. cerevisiae deletion strains, locus YLR039C, strain RIC1, hits give low values 1.04 | S. cerevisiae deletion strains, locus YLR058C, strain SHM2, hits give low values 1.02 | S. cerevisiae deletion strains, locus YLR102C, strain apc9, hits give low values 1.01 | S. cerevisiae deletion strains, locus YLR221C, strain rsa3, hits give low values 1.01 | S. cerevisiae deletion strains, locus YLR258W, strain gsy2, hits give low values 1.02 | S. cerevisiae deletion strains, locus YLR262C, strain YPT6 (second series), hits give low values 1 | S. cerevisiae deletion strains, locus YLR262C, strain YPT6, hits give low values 1.01 | S. cerevisiae deletion strains, locus YLR268W, strain sec22, hits give low values 0.894 | S. cerevisiae deletion strains, locus YLR320W, strain mms22, hits give low values 1.03 | S. cerevisiae deletion strains, locus YLR330W, strain CHS5, hits give low values 1.01 | S. cerevisiae deletion strains, locus YLR342W, strain FKS1 (second series), hits give low values 1.03 | S. cerevisiae deletion strains, locus YLR342W, strain FKS1, hits give low values 1.02 | S. cerevisiae deletion strains, locus YLR357W, strain rsc2, hits give low values 1.04 | S. cerevisiae deletion strains, locus YLR370C, strain arc18, hits give low values 1.02 | S. cerevisiae deletion strains, locus YLR371W, strain rom2, hits give low values 0.967 | S. cerevisiae deletion strains, locus YLR384C, strain iki3, hits give low values 1.02 | S. cerevisiae deletion strains, locus YML016C, strain PPZ1, hits give low values 1.01 | S. cerevisiae deletion strains, locus YML032C, strain rad52, hits give low values 1.03 | S. cerevisiae deletion strains, locus YML120C, strain ndi1, hits give low values 1.01 | S. cerevisiae deletion strains, locus YML124C, strain tub3, hits give low values 1.01 | S. cerevisiae deletion strains, locus YMR058W, strain fet3, hits give low values 1.02 | S. cerevisiae deletion strains, locus YMR078C, strain ctf18, hits give low values 1.02 | S. cerevisiae deletion strains, locus YMR125W, strain sto1, hits give low values 1.06 | S. cerevisiae deletion strains, locus YMR129W, hits give low values 1.03 | S. cerevisiae deletion strains, locus YMR205C, strain PFK2, hits give low values 1.04 | S. cerevisiae deletion strains, locus YMR223W, strain ubp8, hits give low values 0.909 | S. cerevisiae deletion strains, locus YMR231W, strain pep5, hits give low values 1.02 | S. cerevisiae deletion strains, locus YMR263W, strain SAP30, hits give low values 0.997 | S. cerevisiae deletion strains, locus YMR307W, strain GAS1, hits give low values 1.02 | S. cerevisiae deletion strains, locus YNL067W, strain RPL9B, hits give low values 0.988 | S. cerevisiae deletion strains, locus YNL071W, strain lat1, hits give low values 1.02 | S. cerevisiae deletion strains, locus YNL128W, strain TEP1, hits give low values 1.01 | S. cerevisiae deletion strains, locus YNL153C, strain GIM3, hits give low values 0.986 | S. cerevisiae deletion strains, locus YNL209W, strain ssb2, hits give low values 1.02 | S. cerevisiae deletion strains, locus YNL233W, strain BNI4, hits give low values 0.998 | S. cerevisiae deletion strains, locus YNL248C, strain rpa49, hits give low values 1.02 | S. cerevisiae deletion strains, locus YNL250W, strain rad50, hits give low values 1.03 | S. cerevisiae deletion strains, locus YNL271C, strain bni1, hits give low values 1.01 | S. cerevisiae deletion strains, locus YNL298W, strain CLA4, hits give low values 1.01 | S. cerevisiae deletion strains, locus YNL322C, strain KRE1 (second series), hits give low values 1.01 | S. cerevisiae deletion strains, locus YNL322C, strain KRE1, hits give low values 1.01 | S. cerevisiae deletion strains, locus YNR049C, strain mso1, hits give low values 1.02 | S. cerevisiae deletion strains, locus YNR052C, strain pop2, hits give low values 1.02 | S. cerevisiae deletion strains, locus YOL006C, strain TOP1, hits give low values 1.03 | S. cerevisiae deletion strains, locus YOL012C, strain htz1 0.345 | S. cerevisiae deletion strains, locus YOL147C, strain pex11, hits give low values 1.01 | S. cerevisiae deletion strains, locus YOR001W, strain rrp6, hits give low values 1.01 | S. cerevisiae deletion strains, locus YOR061W, strain CKA2, hits give low values 1.01 | S. cerevisiae deletion strains, locus YOR069W, strain VPS5, hits give low values 1.01 | S. cerevisiae deletion strains, locus YOR070C, strain gyp1, hits give low values 1.02 | S. cerevisiae deletion strains, locus YOR080W, strain dia2, hits give low values 1.02 | S. cerevisiae deletion strains, locus YOR083W, strain WHI5, hits give low values 0.99 | S. cerevisiae deletion strains, locus YOR106W, strain vam3, hits give low values 1 | S. cerevisiae deletion strains, locus YOR136W, strain idh2, hits give low values 0.961 | S. cerevisiae deletion strains, locus YOR144C, strain elg1, hits give low values 1.01 | S. cerevisiae deletion strains, locus YOR184W, strain ser1, hits give low values 0.959 | S. cerevisiae deletion strains, locus YOR265W, strain rbl2, hits give low values 1.02 | S. cerevisiae deletion strains, locus YOR270C, strain vph1, hits give low values 1.03 | S. cerevisiae deletion strains, locus YOR290C, strain snf2, hits give low values 0.985 | S. cerevisiae deletion strains, locus YOR316C, strain cot1, hits give low values 1.01 | S. cerevisiae deletion strains, locus YPL051W, strain arl3, hits give low values 0.998 | S. cerevisiae deletion strains, locus YPL055C, strain LGE1, hits give low values 1 | S. cerevisiae deletion strains, locus YPL078C, strain atp4, hits give low values 1 | S. cerevisiae deletion strains, locus YPL106C, strain sse1, hits give low values 1.04 | S. cerevisiae deletion strains, locus YPL240C, strain hsp82, hits give low values 1.03 | S. cerevisiae deletion strains, locus YPL241C, strain CIN2, hits give low values 1.01 | S. cerevisiae deletion strains, locus YPR119W, strain clb2, hits give low values 1 | S. cerevisiae deletion strains, locus YPR141C, strain kar3, hits give low values 1.02 | S. cerevisiae deletion strains, locus YPR167C, strain met16, hits give low values 0.992 | S. cerevisiae strains, strain wild type, hits give low values 1.01
active: S. cerevisiae deletion strains, locus YLR418C, strain cdc73, hits give low values 0.811 | S. cerevisiae deletion strains, locus YNL307C, strain MCK1, hits give low values 0.294 | S. cerevisiae deletion strains, locus YPR163C, strain tif3, hits give low values 0.873 | S. cerevisiae deletion strains, strain wtn01, hits give low values 0.863
